Data on 4 compounds can be found in PubChem BioAssay (NCATS).

Molecules are shown by their SMILES. Records with an inconclusive call do not appear. Activity calls are given as the source filed them. Unless noted, calls come from the whole dose curve; as a rule, active = well fitted curve in the direction sought with a large enough effect; inconclusive = small, poorly fitted or top-dose-only effect, or another doubt; inactive = no such curve, though single readings can be large; an effect the other way counts as inactive or inconclusive.

Assay [1] addresses Lysosomal acid glucosylceramidase (Homo sapiens) (UniProt P04062). Kind of assay: Glucocerebrosidase-p2 (AID 348; in the data active = potency below about 10 µM; note: potency is the fitted concentration of half-maximal effect). The settings on record: purified GBA, blue fluorogenic substrate, 40 min. The essentials: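 Normal human glucocerebrosidase (0.2 nM) with blue fluorogenic substrate (80 uM final) in citrate/phosphate pH 5.9 with 10mM sodium taurocholate, 0.01% tween-20; 40 min RT, NaOH/glycine stop; fluorescence Ex 365/Em 440; AC50 from a titration from 0.6 nM upwards.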

Assay [2] is described as follows: AP1 Signaling Pathway (AID 357; active = well fitted curve in either direction with a large enough effect, not every such curve was filed as active; note: % is set by controls: 0 for no effect and ±100 for the full control effect). The settings on record: ME-180 AP-1-bla reporter, EGF-induced, beta-lactamase ratio, 5 h; at 7.69 µM (top of the series) unless noted. In outline: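 AP-1-bla ME-180 cells with beta-lactamase reporter under AP-1 response element, stimulated with EC50 EGF; compounds titrated, 5 hours at 37 degrees Celsius. CCF4 read at 460/530 nm ratio; positive and negative modulators judged by AC50.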

In assay [3] the target is Cytochrome P450 1A2 (Homo sapiens) (UniProt P05177). Kind of assay: p450-cyp1a2 (AID 410; calls by dose curve; note: potency is the fitted concentration of half-maximal effect). The conditions noted are these: recombinant CYP1A2, luciferin-ME demethylation, luminescence; series mostly up to 57 µM. In outline:
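20nM CYP1A2, 100uM Luciferin-ME (=Km), 100mM KPO4; cpd 10 min RT; +NADPH regen, 60 min RT; stop/detect 20 min; luminescence. Normalized to furafylline 57 uM = full inhibition.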

A short description of assay [4]: NFAT Signaling Pathway (AID 444; active = well fitted curve in either direction with a large enough effect, not every such curve was filed as active;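 note: carbachol stimulus at about its EC50 of 1 µM final; % is set by controls: 0 for no effect and ±100 for the full control effect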). The conditions noted are these: Jurkat NFAT-bla M1, carbachol, beta-lactamase ratio, 5 h; at 7.69 µM (top of the series) unless noted. The essentials: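 Read-out: CCF4 FRET ratio (460 nm/530 nm) after 1 h RT dye loading, used for %activity and AC50 from titration series. Cells: Jurkat NFAT-β-lactamase/M1 line, treated with compound plus 1 uM carbachol for 5 h, 37 °C.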

Assay [5] can be described thus: Stat Signaling Pathway (AID 446; active = well fitted curve in either direction with a large enough effect, not every such curve was filed as active;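 note: ME-180 cervical cancer cells given 40 pM IL-6 alongside compound; SIE-controlled beta-lactamase reporter measured as 460/530 nm FRET emission ratio; % is set by controls: 0 for no effect and ±100 for the full control effect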). The conditions noted are these: ME-180 (cervical carcinoma) SIE beta-lactamase reporter, IL-6 stimulated, 5 h; at 7.69 µM (top of the series) unless noted. The essentials:
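Overnight-plated ME-180 cells bearing a STAT Inducible Element beta-lactamase reporter; 5 h co-exposure to compound and 40 pM IL-6; values normalized to 300 pM IL-6 and 125 nM JAK inhibitor controls.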

For assay [6], the target named is Glucocorticoid receptor (Homo sapiens) (UniProt P04150). Kind of assay: GR-GFP Redistribution (AID 450;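 active = compounds whose dose series gives a full or clear partial fitted curve of increased nuclear translocation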; note: potency is the fitted concentration of half-maximal effect). The settings on record: U2OS GR-GFP nuclear translocation, laser cytometry, 2 h.
Chain of Glucocorticoid receptor (Homo sapiens) (P04150 whole entry, looked up, the tested form may be a part): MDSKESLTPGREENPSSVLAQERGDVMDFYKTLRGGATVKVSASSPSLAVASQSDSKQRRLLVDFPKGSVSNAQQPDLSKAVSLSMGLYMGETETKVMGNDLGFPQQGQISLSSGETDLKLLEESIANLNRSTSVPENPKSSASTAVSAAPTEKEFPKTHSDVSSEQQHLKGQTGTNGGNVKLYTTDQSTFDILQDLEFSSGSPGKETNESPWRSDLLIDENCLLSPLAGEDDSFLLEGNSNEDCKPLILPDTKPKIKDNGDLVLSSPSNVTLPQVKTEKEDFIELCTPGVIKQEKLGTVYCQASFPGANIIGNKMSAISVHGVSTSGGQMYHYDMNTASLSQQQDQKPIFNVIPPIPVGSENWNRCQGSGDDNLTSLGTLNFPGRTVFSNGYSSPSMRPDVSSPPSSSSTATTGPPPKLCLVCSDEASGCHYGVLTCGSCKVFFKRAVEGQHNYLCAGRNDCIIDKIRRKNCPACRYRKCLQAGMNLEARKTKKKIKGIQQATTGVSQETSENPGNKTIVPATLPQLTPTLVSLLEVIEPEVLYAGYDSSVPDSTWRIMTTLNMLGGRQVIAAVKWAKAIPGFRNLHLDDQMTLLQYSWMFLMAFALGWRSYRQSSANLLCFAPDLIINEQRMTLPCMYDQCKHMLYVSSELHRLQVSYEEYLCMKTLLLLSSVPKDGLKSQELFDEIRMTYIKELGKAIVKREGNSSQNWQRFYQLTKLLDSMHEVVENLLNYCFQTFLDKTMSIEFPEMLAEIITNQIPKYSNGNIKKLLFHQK
Assay [7] has the same target. Kind of assay: GR-EFC Redistribution (AID 451; calls by dose curve; note: potency is the fitted concentration of half-maximal effect). The conditions noted are these: CHO-K1 GR-EFC translocation, beta-gal luminescence, 2 h. In outline: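 Translocation of GR-ED fusion to nuclear EA restores b-gal, read by luminescence after 1 h room-temperature detection. Engineered CHO-K1 biosensor cells, 1,000/well, exposed 2 h at 37 C to titrations up to 46 uM final.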

In assay [8] the target is Mitogen-activated protein kinase 10 (Mus musculus) (UniProt Q61831). Kind of assay: JNK3 AlphaScreen Assay (AID 530; active = well fitted curve in either direction with a large enough effect, not every such curve was filed as active;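 note: kinase came from lysate of stimulated human HepG2 cells; signal reports phosphorylation of biotinylated GST-cJun 1-79 at Ser73 with 10 µM ATP; % is set by controls: 0 for no effect and ±100 for the full control effect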). The conditions noted are these: JNK3 lysate, c-Jun phosphorylation; series mostly up to 57.1 µM. The essentials:
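Kinase buffer: 20 mM Tris-HCl pH 7.6, 10 mM MgCl2, 1 mM DTT, 0.1 mM Na3VO4, 0.01% Tween-20; ATP 10 uM. Substrate biotin-GST-cJun(1-79), enzyme from activated HepG2 lysates. Detection by Ser73 phospho-antibody AlphaScreen.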
Background: Bead proximity is the source of the signal in Alpha formats.

Assay [9] addresses 3',5'-cyclic-AMP phosphodiesterase 4B (Homo sapiens) (UniProt Q07343). Kind of assay: qHTS Assay for Inhibitors of PDE-IV (AID 607; active = well fitted activation curve with a large enough effect in the main read-out, with a control signal flat, not every such curve was filed as active; note: % of control where 0% means no effect). The conditions noted are these: HEK293 ACTOne CNG channel cells, membrane potential fluorescence; series mostly up to 22.9 µM. In outline: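 Live HEK293 cells with a modified cyclic nucleotide-gated (CNG) channel report intracellular cAMP via membrane-potential dye fluorescence (ex 535/em 590 nm). Endogenous PDE-IV was targeted. Compounds were tested at up to 22.9 uM final; RO 20-1724 100 uM served as control.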
On the technique in general: qHTS replaces the single test concentration by a dilution series.

For assay [10], the target named is Cytochrome P450 3A4 (Homo sapiens) (UniProt P08684). Kind of assay: qHTS Assay for Inhibitors and Substrates of Cytochrome P450 3A4 (AID 884). Note: potency is the fitted concentration of half-maximal effect; nearly all actives have a fitted effect of over 50% in size. The settings on record: recombinant CYP3A4, Luciferin-PPXE luminescence; series mostly up to 57.1 µM. The essentials:
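Luminescent readout of luciferin produced by CYP3A4 (20 nM) dealkylation of Luciferin-PPXE, 25 uM (its KM). NADPH-driven reaction ran 60 min at RT after 10 min compound preincubation; data scaled to 57 uM ketoconazole as 100% inhibition.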

Assay [11] shares this target. Kind of assay: qHTS Assay for Activators of Cytochrome P450 3A4 (AID 885). Note: nearly all actives have a fitted effect of over 65% in size. The settings on record: recombinant CYP3A4, Luciferin-PPXE luminescence, 60 min; series mostly up to 57.1 µM. The essentials:
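Using 20nM recombinant human CYP3A4 in potassium phosphate (200mM), substrate Luciferin-PPXE at 25uM, luminescent luciferin detection followed a 60-min RT NADPH reaction; data scaled to 57 uM ketoconazole.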

The target of assay [12] is Cytochrome P450 2C19 (Homo sapiens) (UniProt P33261). Kind of assay: qHTS Assay for Inhibitors and Substrates of Cytochrome P450 2C19 (AID 899). Note: potency is the fitted concentration of half-maximal effect; nearly all actives have a fitted effect of over 60% in size. The settings on record: recombinant CYP2C19, luciferin-H EGE luminescence; series mostly up to 57.1 µM. In outline:
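Luminescence readout of luciferin formed from 10uM Luciferin-H EGE (KM level) by 5 nM CYP2C19 in 50mM KPO4. 60 min NADPH-driven reaction at 37C after 10 min compound preincubation; data scaled to 57uM ketoconazole inhibition.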

A short description of assay [13]: Confirmation and Secondary Assay for Modulators of Hemoglobin Beta Chain Splicing at IVS2 654 locus (AID 910).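 Note: HeLa cells stably carrying EGFP split by mutant beta-globin IVS2-654 intron; % of control where 0% means no effect.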 The conditions noted are these: HeLa EGFP-654 splicing reporter, GFP fluorescence, 48 h; series mostly up to 38.3 µM. The essentials:
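Readout: per-well total peak green fluorescence (488 nm ex, 500–520 nm em) from objects 5–250 µm, reflecting correct splicing of an EGFP-654 reporter. Compounds were applied for 2 days at 37 °C to overnight-plated HeLa EGFP-654 cells; controls were DMSO and 500 nM IVS2-654 PNA.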

The nature of assay [14]: Confirmation and Secondary Assay for Modulators of Hemoglobin Beta Chain Splicing at IVS2 705 locus (AID 930).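 Note: HeLa cells stably expressing the EGFP-705 splicing reporter; GFP fluorescence per well restored by corrected splicing of the IVS2-705 intron in EGFP; % of control where 0% means no effect.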 The settings on record: HeLa EGFP-705 splicing reporter, GFP fluorescence, 48 h; series mostly up to 38.3 µM. In outline: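 Read-out: total peak GFP fluorescence per well (488 nm excitation, 500-520 nm emission) by laser-scanning cytometry. Cells: HeLa EGFP-705 splicing reporter, 2 days compound exposure in Optimem/2% FCS.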

Assay [15] is described as follows: qHTS Assay for Lipid Storage Modulators (AID 1519; calls by dose curve). The settings on record: Drosophila S3 cells, BODIPY lipid droplet/cell ratio, laser cytometry, cells loaded with oleic acid; for activity change, negative = inhibition: at 57.5 µM (top of the series). The essentials: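 Cells seeded at 5,000 per well were treated with compounds over a concentration series and loaded with oleic acid (400 uM, as added). Lipid droplet fluorescence (488 nm excitation, 500-530 nm channel) was read by laser-scanning cytometry and normalized to 20 uM Triacsin C.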

Assay [16] can be described thus: Primary qHTS for small molecule stabilizers of the endoplasmic reticulum resident proteome: Secreted ER Calcium Modulated Protein (SERCaMP) assay (AID 1508630). Note: % is set by controls: 0 for no effect and ±100 for the full control effect. The settings on record: SH-SY5Y GLuc-SERCaMP (Gaussia luciferase released on ER calcium loss) secretion, thapsigargin, luminescence; series mostly up to 38.4 µM. In outline: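 The SH-SY5Y reporter protocol was run at 3 concentrations up to 38.3 uM (primary) or 11 concentrations (follow-up): 16 h compound, 100 nM thapsigargin for 4 h, then extracellular luciferase luminescence.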

Assay [17] addresses Ubiquitin carboxyl-terminal hydrolase 1 (Homo sapiens) (UniProt O94782). Kind of assay: Inhibitors of USP1/UAF1: Pilot qHTS (AID 504865).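 Note: rhodamine fluorescence freed from ubiquitin-rhodamine substrate followed over time; top concentration of the series differs between compounds; % is set by controls: 0 for no effect and ±100 for the full control effect; nearly all actives have a fitted effect of over 35% in size.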 The settings on record: purified USP1/UAF1, Ub-rhodamine cleavage fluorescence; series mostly up to 54.9 µM. The essentials: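 In 50mM HEPES pH 7.8 containing 0.5mM EDTA, 1mM TCEP, 0.1 mg/ml BSA and 0.01% Tween-20, 1nM USP1/UAF1 is exposed to compound for 15 min, then Ub-Rho (150nM final) is added and fluorescence is read over time.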

Where [18] appears, read: measured here: cell count channel max response.
[19] abbreviates: measured here: lipid channel max response.

Chain of Cytochrome P450 1A2 (Homo sapiens) (P05177 whole entry, looked up): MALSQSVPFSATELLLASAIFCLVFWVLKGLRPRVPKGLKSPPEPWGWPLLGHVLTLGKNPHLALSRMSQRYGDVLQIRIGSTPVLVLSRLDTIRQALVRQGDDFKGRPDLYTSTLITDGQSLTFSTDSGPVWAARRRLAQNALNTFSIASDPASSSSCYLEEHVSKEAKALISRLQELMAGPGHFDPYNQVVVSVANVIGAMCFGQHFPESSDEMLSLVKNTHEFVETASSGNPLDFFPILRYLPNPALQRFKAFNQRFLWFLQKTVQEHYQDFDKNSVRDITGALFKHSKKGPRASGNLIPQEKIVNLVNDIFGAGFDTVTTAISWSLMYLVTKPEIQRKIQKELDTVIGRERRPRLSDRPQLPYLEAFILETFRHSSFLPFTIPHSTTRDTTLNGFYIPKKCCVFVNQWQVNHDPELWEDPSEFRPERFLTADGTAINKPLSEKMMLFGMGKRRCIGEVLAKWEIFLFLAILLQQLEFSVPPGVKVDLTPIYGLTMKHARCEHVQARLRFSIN
Chain of Lysosomal acid glucosylceramidase (Homo sapiens) (P04062 whole entry, looked up): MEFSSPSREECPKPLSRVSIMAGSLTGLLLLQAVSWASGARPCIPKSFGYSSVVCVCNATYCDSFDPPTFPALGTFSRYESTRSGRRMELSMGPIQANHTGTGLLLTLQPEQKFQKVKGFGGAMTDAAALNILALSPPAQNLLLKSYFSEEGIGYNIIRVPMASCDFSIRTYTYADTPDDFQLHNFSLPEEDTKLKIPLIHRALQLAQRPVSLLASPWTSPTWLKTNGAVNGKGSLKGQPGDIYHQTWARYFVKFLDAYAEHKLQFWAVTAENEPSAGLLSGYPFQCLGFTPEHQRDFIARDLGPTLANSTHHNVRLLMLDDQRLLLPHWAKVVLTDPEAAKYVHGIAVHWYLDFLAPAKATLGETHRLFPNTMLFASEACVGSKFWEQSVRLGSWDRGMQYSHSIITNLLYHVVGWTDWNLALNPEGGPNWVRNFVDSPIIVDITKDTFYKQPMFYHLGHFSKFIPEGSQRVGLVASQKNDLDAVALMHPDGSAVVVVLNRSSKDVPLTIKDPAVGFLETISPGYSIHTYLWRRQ
Chain of Cytochrome P450 3A4 (Homo sapiens) (P08684 whole entry, looked up): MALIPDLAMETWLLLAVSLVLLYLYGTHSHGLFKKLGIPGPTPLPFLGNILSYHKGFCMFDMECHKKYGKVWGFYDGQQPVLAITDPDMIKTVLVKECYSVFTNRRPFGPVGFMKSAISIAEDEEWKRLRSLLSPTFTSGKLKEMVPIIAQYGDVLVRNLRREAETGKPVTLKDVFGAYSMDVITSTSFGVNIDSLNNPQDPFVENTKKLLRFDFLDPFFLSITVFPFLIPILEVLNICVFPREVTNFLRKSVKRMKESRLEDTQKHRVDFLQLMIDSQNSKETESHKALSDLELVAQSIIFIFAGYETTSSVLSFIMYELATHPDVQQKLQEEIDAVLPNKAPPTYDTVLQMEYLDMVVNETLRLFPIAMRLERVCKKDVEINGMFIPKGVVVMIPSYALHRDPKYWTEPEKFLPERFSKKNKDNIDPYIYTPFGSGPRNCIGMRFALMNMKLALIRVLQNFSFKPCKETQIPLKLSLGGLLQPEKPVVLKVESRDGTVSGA
Chain of 3',5'-cyclic-AMP phosphodiesterase 4B (Homo sapiens) (Q07343 whole entry, looked up): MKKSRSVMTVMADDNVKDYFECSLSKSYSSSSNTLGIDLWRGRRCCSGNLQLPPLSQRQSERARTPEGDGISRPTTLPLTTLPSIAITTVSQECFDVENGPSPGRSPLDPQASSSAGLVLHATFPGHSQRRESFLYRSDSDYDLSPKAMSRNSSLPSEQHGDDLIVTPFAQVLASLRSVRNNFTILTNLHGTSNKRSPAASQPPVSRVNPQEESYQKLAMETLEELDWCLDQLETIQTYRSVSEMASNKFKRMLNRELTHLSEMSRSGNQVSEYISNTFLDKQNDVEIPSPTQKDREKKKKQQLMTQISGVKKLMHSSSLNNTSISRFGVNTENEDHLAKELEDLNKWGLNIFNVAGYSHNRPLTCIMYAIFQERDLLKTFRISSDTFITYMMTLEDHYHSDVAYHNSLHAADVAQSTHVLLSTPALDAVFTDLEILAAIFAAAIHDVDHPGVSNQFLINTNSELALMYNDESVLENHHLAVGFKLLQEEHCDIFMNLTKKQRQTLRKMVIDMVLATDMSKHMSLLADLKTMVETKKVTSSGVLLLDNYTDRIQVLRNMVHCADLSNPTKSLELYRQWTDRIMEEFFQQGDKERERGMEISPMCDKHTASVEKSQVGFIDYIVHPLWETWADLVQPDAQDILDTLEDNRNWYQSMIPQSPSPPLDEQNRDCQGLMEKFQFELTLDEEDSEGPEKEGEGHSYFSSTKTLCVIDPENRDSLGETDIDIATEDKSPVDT
Chain of Ubiquitin carboxyl-terminal hydrolase 1 (Homo sapiens) (O94782 whole entry, looked up): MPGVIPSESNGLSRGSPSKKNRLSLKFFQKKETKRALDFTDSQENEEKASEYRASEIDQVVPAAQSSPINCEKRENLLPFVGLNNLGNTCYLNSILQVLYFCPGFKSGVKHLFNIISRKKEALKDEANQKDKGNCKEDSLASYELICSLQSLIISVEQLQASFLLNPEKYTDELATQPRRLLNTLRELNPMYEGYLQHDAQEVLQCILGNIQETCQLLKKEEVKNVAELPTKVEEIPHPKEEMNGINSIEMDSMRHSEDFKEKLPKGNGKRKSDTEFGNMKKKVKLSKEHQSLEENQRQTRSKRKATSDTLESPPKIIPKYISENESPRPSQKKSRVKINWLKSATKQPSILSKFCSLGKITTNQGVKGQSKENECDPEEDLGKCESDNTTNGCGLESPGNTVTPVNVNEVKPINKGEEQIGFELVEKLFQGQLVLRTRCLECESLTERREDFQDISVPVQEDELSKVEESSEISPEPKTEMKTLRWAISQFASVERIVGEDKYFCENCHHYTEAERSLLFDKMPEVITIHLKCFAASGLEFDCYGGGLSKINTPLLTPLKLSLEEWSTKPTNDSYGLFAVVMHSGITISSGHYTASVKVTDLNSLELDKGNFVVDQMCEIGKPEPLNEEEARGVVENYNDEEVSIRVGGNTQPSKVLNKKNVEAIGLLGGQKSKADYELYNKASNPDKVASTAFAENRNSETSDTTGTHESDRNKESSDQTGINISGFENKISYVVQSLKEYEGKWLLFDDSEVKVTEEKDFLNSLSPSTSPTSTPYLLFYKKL
Chain of Cytochrome P450 2C19 (Homo sapiens) (P33261 whole entry, looked up): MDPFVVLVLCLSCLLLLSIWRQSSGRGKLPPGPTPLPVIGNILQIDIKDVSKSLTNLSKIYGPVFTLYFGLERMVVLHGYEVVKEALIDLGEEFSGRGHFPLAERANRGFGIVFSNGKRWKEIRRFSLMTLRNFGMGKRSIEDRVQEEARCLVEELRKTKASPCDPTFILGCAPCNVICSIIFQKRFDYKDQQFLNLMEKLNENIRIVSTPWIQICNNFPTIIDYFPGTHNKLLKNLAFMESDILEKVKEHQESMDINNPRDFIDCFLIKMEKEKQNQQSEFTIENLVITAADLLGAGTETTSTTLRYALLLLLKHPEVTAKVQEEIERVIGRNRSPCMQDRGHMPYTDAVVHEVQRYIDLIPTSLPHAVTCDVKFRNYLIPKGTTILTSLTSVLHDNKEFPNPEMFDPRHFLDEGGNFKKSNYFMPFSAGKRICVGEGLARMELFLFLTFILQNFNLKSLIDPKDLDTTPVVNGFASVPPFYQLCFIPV

As to `CN(C)c1ccc(-c2cc(-n3ccnc3)ncn2)cc1`, the Potency was > 11.4 µM (inactive) in assay [1]; 0.158 µM (active) in [3]; > 46 µM (inactive) in assay [6]; > 46 µM (inactive) in [7]; 0.0631 µM (active) in assay [10]; 7.94 µM (active) in assay [12]. Moreover, the values for the activity change, negative = inhibition in assay [2], in assay [4] and in assay [15] were 2.17% (inactive), 9.75% (inactive) and 9.39% (inactive), respectively. Moreover, in [5], the activity, negative = inhibition was 15.9% (inactive). Moreover, the result in assay [8], in assay [13] and in [14] was inactive. The Potency entry in assay [9], in [11] and in [16] was “inactive” in each case. For the same compound, the max response in assay [15] (setting [18]) stood at 11.3%; in assay [15] (setting [19]), 23%.

In the case of `COc1ccc(-n2c(=O)c(C)nc3cnc(Oc4ccccc4)nc32)cc1`, the Potency was > 11.4 µM (inactive) in assay [1], 7.94 µM (active) in assay [3], > 9.22 µM (inactive) in assay [6] and > 46 µM (inactive) in assay [7]. Moreover, the activity change, negative = inhibition in [2] is -0.42% (inactive); in [4] it was 4.01% (inactive); in [15] it was 1.98% (inactive). In addition, in assay [5], the activity, negative = inhibition is -17.4% (inactive). In assay [8], the call was inactive. Besides, the Potency result in [9], in assay [11] and in assay [16] was “inactive” throughout. For the same compound, the max response was 16.7% in assay [15] (setting [18]) and 20.5% in assay [15] (setting [19]).

For `Cc1noc(C)c1-c1cc(Nc2ccc(F)cc2)ncn1`, the Potency is > 11.4 µM (inactive) in assay [1], 0.501 µM (active) in [3], > 46 µM (inactive) in assay [6] and > 46 µM (inactive) in [7]. Also, the activity change, negative = inhibition is -7.8% (inactive) in assay [2], -15.1% (inactive) in assay [4] and 8.49% (inactive) in [15]. For the same compound, the activity, negative = inhibition in [5] was 3.16% (inactive). Moreover, the compound was classed as inactive in assay [8], in assay [13] and in [14]. In addition, the Potency entry in assay [9], in assay [11], in assay [17] and in assay [16] was “inactive” in each case. In addition, the max response stood at 3.61% in assay [15] (setting [18]) and 10.9% in assay [15] (setting [19]).

Turning to `COCCNc1ccnc(-c2ccccc2CN(C)C)n1`, the Potency was > 11.4 µM (inactive) in assay [1], 5.01 µM (active) in assay [3], > 46 µM (inactive) in [6] and > 46 µM (inactive) in assay [7]. Also, the results for the activity change, negative = inhibition in assay [2], in [4] and in [15] were 3.13% (inactive), -0.192% (inactive) and 1.95% (inactive), respectively. Also, the activity, negative = inhibition in assay [5] was 11.3% (inactive). In addition, the compound was classed as inactive in [8], in [13] and in [14]. The Potency result in [9], in assay [17] and in assay [16] was “inactive” throughout. Further, the max response in assay [15] (setting [18]) was -5.81%; in [15] (setting [19]), 7.72%.
